# Results reported in PubChem BioAssay (NCATS).
# Records with an inconclusive call do not appear. Activity calls are given as the source filed them. Calls come from the whole dose curve; as a rule, active = well fitted inhibition curve with a large enough effect; inconclusive = small, poorly fitted or top-dose-only effect; inactive = flat fitted curve, though single readings scatter.
# Assay: P-glycoprotein substrates identified in KB-8-5-11 adenocarcinoma cell line, qHTS therapeutic library screen (AID 1346987); note: nearly all actives have a fitted effect of over 65% in size
# Settings: KB-8-5-11 (P-gp overexpressing) viability, CellTiter-Glo, 72 h; series mostly up to 44.5 µM; activity change, negative = cytotoxicity: at the top concentration
# Method in brief: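 KB-8-5-11, a colchicine-selected P-gp-overexpressing KB-3-1 subline, was grown without colchicine for the assay. Cells were seeded at 500 cells/well, dosed in concentration-response and incubated 72 h at 37 degree C, 5% CO2. Viability was read by CellTiter-Glo luminescence.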
# % is set by controls: 0 for no effect and ±100 for the full control effect.
SMILES,outcome,"activity change, negative = cytotoxicity"
COC(=O)c1ccccc1O[C@@H]1O[C@H](CO)[C@@H](O)[C@H](O)[C@H]1O[C@@H]1O[C@@H](C)[C@H](O)[C@@H](O)[C@H]1O,inactive [at 17.3 µM],
CC(C)CCC[C@@H](C)[C@H]1CC[C@H]2[C@@H]3CC(=O)[C@H]4C[C@@H](O)CC[C@]4(C)[C@H]3CC[C@]12C,,-15.6% (inactive)
CC1CC2OC3(OC2C(C)(C)O)C1C1(C)CCC24CC25CCC(O[C@@H]2OC[C@@H](O)[C@H](O)[C@H]2O)C(C)(C)C5CC=C4C1(C)C3O (stereo partly drawn),inactive [at 17.3 µM],
CC(C)C(C#N)O[C@@H]1O[C@H](CO[C@@H]2O[C@@H](C)[C@H](O)[C@@H](O)[C@H]2O)[C@@H](O)[C@H](O)[C@H]1O (stereo partly drawn),inactive [at 17.3 µM],
CC(C)(C)c1cc(Br)cc([C@H](CC(=O)O)NC(=O)CNC(=O)c2cc(O)cc(NC3=NCC(O)CN3)c2)c1 (stereo partly drawn),,3.03% (inactive)
CC(C)=CCC/C(C)=C/CC/C(C)=C/COC1OC(COC2OCC(OC3OCC(O)C(O)C3O)C(O)C2O)C(O)C(OC2OC(C)C(OC3OC(C)C(OC4OCC(OC5OC(C)C(O)C(O)C5O)C(O)C4O)C(O)C3O)C(O)C2O)C1O (stereo not drawn),,7.18% [at 9.29 µM] (inactive)
CCCC1(c2ccccc2)NC(=O)N(CC(=O)N(C)Cc2c(F)cccc2Cl)C1=O (stereo not drawn),,-35.4% (inactive)
CC(=O)O[C@@H]1[C@H](O[C@@H]2O[C@@H](CO)[C@H](O)[C@H]2O)[C@@H](O[C@@H]2O[C@@H](C)[C@H](O[C@@H]3OC[C@@H](O)[C@H](O)[C@H]3O)[C@@H](O)[C@H]2O)[C@H](OC(=O)[C@]23CCC(C)(C)C[C@H]2C2=CCC4[C@@]5(C)CC[C@H](O[C@@H]6O[C@H](C(=O)O)[C@@H](O)[C@H](O)[C@H]6O[C@@H]6O[C@H](CO)[C@H](O)[C@H](O)[C@H]6O)[C@@](C)(C=O)C5CC[C@@]4(C)[C@]2(C)CC3)O[C@@H]1C (stereo partly drawn),inactive [at 9.29 µM],
